Screens from PubChem.
Sampled rows, rich in hits. Any-hit rate of the full collection: about 19%.
uPA generation: blocks generation of uPA at the cell surface | cell surface uPA generation assay, qHTS | Potency, µM (series often up to 38.3 µM), without a hit: top-dose activity change, negative = inhibition, hits mostly inhibitors | 330,000 tested, 0.31% active; active means well fitted inhibition curve with a large enough effect; inconclusive means small, poorly fitted or top-dose-only effect; inactive means no such curve, though single readings can be large or run the other way; tested in mouse RAW 264.7 cells; further: potency means the concentration at half of the fitted maximal effect; nearly all actives have a fitted effect of over 55% in size
HT1080-NT tox: kills 2HG-producing HT-1080-NT fibrosarcoma cells; AID 686970; Potency, µM (titrated, usually from 46.1 µM), without a hit: top-dose activity, negative = less viability, most hits filed as cytotoxic; 360,000 tested, 1.6% active; HT-1080-NT fibrosarcoma viability, CellTiter-Glo ATP luminescence, 48 h;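 further: NT is the 2HG producing partner of a matched IDH1 knockdown line; potency means the concentration at half of the fitted maximal effect; 0% = DMSO-treated cells and -100% = media-only wells without cells; nearly all actives have a fitted effect of over 55% in size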
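Viability by CellTiter-Glo luminescence after 48 h compound exposure at 37C of HT-1080-NT cells (750/well, RPMI, 5% FBS). % activity scaled between DMSO wells and medium-only wells, then curve-fitted and categorized by curve class.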
TDP1 cell CPT: DT40-hTDP1 cell growth loss with CPT; chicken DT40 Tdp1-/-;hTDP1 cells + 20 nM CPT, ATP luminescence, 48 h; Potency, µM (doses to about 46.2 µM), for inactives: at the highest dose activity change, negative = growth inhibition, most hits filed as inhibitors; 420,000 tested, 12% active; further: potency means the concentration at half of the fitted maximal effect; nearly all actives have a fitted effect of over 55% in size
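Chicken DT40 Tdp1-/- cells complemented with human TDP1, 400 cells/well, exposed to compounds plus 20 nM camptothecin for at least 48 h at 37 C; viability read as ATP content by CellTiter-Glo luminescence.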
HT1080 IDH1KD tx: kills HT-1080 cells with IDH1 knockdown. Potency, µM (doses to about 46.1 µM), inactives show at the highest dose activity, negative = toxicity, usual class: cytotoxic. HT-1080 IDH1 knockdown viability, ATP luminescence, 48 h. 360,000 tested, 2% active;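 further: potency means the concentration at half of the fitted maximal effect; 0% = DMSO wells and -100% = cell-free medium wells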
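Assay cells: HT-1080 with IDH1 knockdown, 750 per well, RPMI/5% FBS. Exposure: 48 h at 37 °C following 2 h pre-incubation. Read: CellTiter-Glo luminescence; fitted concentration-response, curve class assigned.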
DT40 TDP1 no CPT: qHTS for Inhibitors of human tyrosyl-DNA phosphodiesterase 1 (TDP1): qHTS in cells in absence of CPT. DT40 Tdp1-/- hTDP1 cells, no CPT, ATP luminescence, 48 h. Potency, µM (highest dose often 46.2 µM), inactives show top-dose activity change, negative = growth inhibition, most hits filed as inhibitors. 420,000 tested, 15% active. AID 686978, 2013; further: potency means the concentration at half of the fitted maximal effect; nearly all actives have a fitted effect of over 55% in size
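Readout: luminescence from CellTiter-Glo after 30 min in the dark at RT. Cells: DT40 Tdp1-/- with stable hTDP1, 400/well. Exposure: compounds alone, ≥48 hr, 37 °C.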
IL1B secr inh: inflammasome signaling inhibition, IL-1 beta readout; THP-1 LPS/ATP IL-1B secretion, AlphaLISA, 16 h; hits give low values; activity change, % at 57.5 µM; 360,000 tested, 4.7% active; AID 743279; in the data active means activity change below about -50%; inconclusive means mostly about -30% to -49%
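Secreted IL-1B measured by AlphaLISA bead assay after 16 h compound exposure of THP-1 cells; compounds (final up to 57.5 uM) added 1 h before LPS (250 ng/mL) and ATP (1.25 mM) stimulation; lower signal means less secretion.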
* = called active by the depositor; i = inactive; ? = inconclusive; / = no result given. Unless noted, the call rests on the fitted dose curve; in most records, active means well fitted curve in the direction sought with a large enough effect; inconclusive means small, poorly fitted or top-dose-only effect, or another doubt; inactive means no such curve, though single readings can be large; an effect the other way counts as inactive or inconclusive. Unless noted, on the % scale 0 is the no-effect control and ±100 the full control effect.

SMILES | uPA generation | HT1080-NT tox | TDP1 cell CPT | HT1080 IDH1KD tx | DT40 TDP1 no CPT | IL1B secr inh
Cc1[nH]c(-c2ccc(F)cc2)cc1C(=O)N1CCN(c2ccccc2F)CC1 | 12.7% | ? | ? | ? | ? | ?
CCOc1cc(/C=N/NC(=O)CN2CCOCC2)ccc1OCc1ccccc1 | 0.0% | -1.3% | -17.7% | 10.2% | ? | 0.0
Cc1cccc(NC(=O)CCC(=O)OCC(=O)c2ccc(Oc3ccc([N+](=O)[O-])cc3)cc2)c1 | -3.2% | -5.8% | 20.6µM* | -10.1% | ? | 15.4
CCOc1ccc(CNC(=O)C2CCN(C3=NS(=O)(=O)C(c4ccc(C)cc4)=C3CC)CC2)cc1 | / | / | 18.4µM* | / | ? | /
COCCn1c(NCc2ccco2)nc2c1c(=O)[nH]c(=O)n2C | 2.9% | 13.5% | -3.6% | 3.0% | -9.6% | 21.6
c1ccc(C[C@H]2CNCCN2CC2(c3ccccc3)CC2)cc1 | 0.3% | -7.8% | ? | -6.2% | ? | -28.7
COc1cc(/C=C/c2nc(C#N)c(N3CCN(C)CC3)o2)cc(OC)c1OC | / | / | 8.2µM* | / | 8.2µM* | /
Cc1ccc(F)cc1-c1cc2nc(NCCCN(C)C)n(C)c(=O)c2s1 | / | 20.6µM* | 23.1µM* | 14.6µM* | 16.4µM* | -8.0
COc1cc(CNC(C)(C)C)cc(Br)c1OCc1cccs1 | -2.1% | ? | ? | ? | 14.6µM* | ?
[O-][n+]1c2ccccc2c2n1CCN1CCOC21c1ccc(Cl)cc1 (configuration not stated) | ? | -2.7% | 2.06µM* | -1.3% | 7.31µM* | 21.2
O=C(NNC1=Nc2ccccc2SC1)c1ccc(F)cc1 | -9.6% | -29.3% | ? | ? | 23.1µM* | 25.7
COC(=O)Nc1ccc(S(=O)(=O)NNC(=O)c2c(O)c3ccccc3[nH]c2=O)cc1 | 2.5% | 5.3% | ? | 9.7% | 23.1µM* | 17.9
O=C(NCc1ccccc1)C(=O)Nc1c2c(nn1-c1ccccc1)CSC2 | / | / | 16.4µM* | / | 18.4µM* | /
S=C(NN=C(c1ccccc1)c1ccccn1)N(Cc1ccccn1)Cc1ccccn1 | -11.9% | 16.4µM* | 0.146µM* | 8.2µM* | 0.146µM* | -58.5*
COc1cccc(OCCn2cc(/C=N/NC(=O)c3ccncc3)c3ccccc32)c1 | -6.4% | -2.7% | ? | ? | ? | -28.8
CCC(C)NC(=S)Nc1ccc2nc(N3CCN(CC)CC3)cc(C)c2c1 (configuration not stated) | ? | -3.4% | ? | -1.1% | 23.1µM* | 0.5
CCOC(=O)/C(=N\Nc1cc(Cl)ccc1Cl)N1CCN(CC)CC1 | -0.5% | ? | 20.6µM* | ? | ? | 6.5
Cc1ccc(NC(=O)C2(C)CCN2Cc2ccccc2OC(F)F)cc1 (configuration not stated) | / | ? | ? | ? | ? | -16.5
Cc1cc(N2CCN(C)CC2)nc2ccc(NC(=S)NCc3cccs3)cc12 | -4.4% | 18.4µM* | ? | 23.1µM* | ? | -77.4*
Cc1cc(C)nc(-n2nc(C)cc2NC(=O)c2cccc(S(=O)(=O)N(C)C)c2)n1 | 9.9% | -6.8% | -9.9% | 3.0% | -8.2% | 12.8
CC(=O)c1cn(CCOc2cc(C)ccc2C)c2ccccc12 | -10.8% | ? | 3.66µM* | 9.2µM* | 4.11µM* | 51.6
CCc1cccc(CC)c1NC(=O)CN1C(=O)C(=O)c2ccccc21 | / | / | 5.17µM* | / | 3.26µM* | /
CC1C(=O)OC(c2ccc(Cl)cc2)C(C)(C)C1=O (configuration not stated) | -5.4% | 14.2% | -2.5% | 1.7% | ? | -0.4
Cc1ccc(-c2nnn(C(C)C(=O)N3c4ccccc4CCc4ccccc43)n2)cc1 (configuration not stated) | 10.5% | -16.2% | ? | -7.8% | 29.1µM* | -1.4
COc1ccccc1C(=O)Nc1cccc(C(=O)OCc2cc(=O)n3cc(C)sc3n2)c1 | / | / | -8.1% | / | -20.3% | /
SMILES | uPA generation | HT1080-NT tox | TDP1 cell CPT | HT1080 IDH1KD tx | DT40 TDP1 no CPT | IL1B secr inh
Cc1cccc(NC(=O)CSc2nc3c(oc4ccccc43)c(=O)n2Cc2ccco2)c1 | / | / | 23.1µM* | / | 16.4µM* | /
O=C(N/N=C/c1cn(-c2ccccc2)nc1-c1cccs1)c1ccncc1 | -6.7% | 2.1% | ? | -13.9% | ? | -5.9
Cc1ccc(CSCc2ccc(C(=O)NC3CCCC3)o2)cc1 | 3.8% | 2.2% | 5.3% | 5.9% | -2.3% | 11.6
CCCN1CCN(CCCNC(=O)c2ccc3nc(N4CCCCC4)sc3c2)CC1 | ? | -3.3% | -1.9% | -1.6% | -21.3% | -9.3
Cc1ccc(S(=O)(=O)NCc2ccc(C(=O)N3CCN(c4ccc([N+](=O)[O-])cc4)CC3)cc2)cc1 | ? | -14.1% | 16.4µM* | -4.9% | 9.2µM* | -11.2
Cc1cccc(/C=C/C(=O)c2cc(Br)ccc(=O)c2O)c1 | -15.9% | ? | 3.26µM* | ? | 3.26µM* | ?
O=S1(=O)CCC(NC(=S)SCCOc2ccccc2)C1 (configuration not stated) | 12.2% | -24.2% | 8.2µM* | -15.8% | 10.3µM* | ?
COc1ccc(CNS(=O)(=O)c2ccc(-n3cnnn3)c(C)c2)cc1 | 1.7% | 2.1% | ? | 1.7% | ? | 1.7
CC(C)CC(=O)NC(NC(=O)CC(C)C)c1cccc([N+](=O)[O-])c1 | -0.8% | 7.2% | 18.2% | -3.7% | -4.4% | 0.0
Nc1cc(C(Cl)=C(Cl)Cl)c(S(N)(=O)=O)cc1S(N)(=O)=O | 8.8% | 23.5% | 2.5% | 0.5% | 0.9% | 36.5
Cc1ccccc1NC(=O)c1ccc(F)c(S(=O)(=O)N(C)C2CCCCC2)c1 | / | / | -48.2% | / | ? | /
CC(C)(C)NC(=O)NC(=O)CN1CCCCCCC1 | -2.5% | -3.4% | 8.6% | -4.5% | -18.3% | 20.4
CS(=O)(=O)N(Cc1ccc(Cl)cc1)c1ccc(C(=O)NCc2ccccn2)cc1 | 0.8% | -2.9% | -21.1% | -5.3% | -12.6% | -21.2
CC(C)C(=O)N1CCC1(C)C(=O)Nc1ccccc1OC(F)F (configuration not stated) | / | 10.8% | ? | 0.0% | -0.9% | 20.8
CN1CCOC(=O)/C1=N/Nc1cc(Cl)ccc1Cl | -0.7% | ? | -0.3% | 20.6µM* | 3.9% | 8.7
NNc1nc2c(Cl)c(Cl)ccc2s1 | -1.5% | -13.8% | ? | -25.6% | ? | -59.7*
COc1cc(C)cc(C(=O)C=Cc2ccccc2)c1O | -6.8% | 23.1µM* | ? | ? | ? | -59.0*
Cc1ccccc1/C=C1\SC(=S)N(/N=C/c2cc([N+](=O)[O-])ccc2O)C1=O | -2.7% | -2.6% | ? | -14.4% | ? | -7.5
